Measured values from PubChem BioAssay (NCATS).
Inconclusive results are not listed. Activity calls are given as the source filed them. Unless noted, calls follow the shape of the dose curve; as a rule, active = well fitted curve in the direction sought with a large enough effect; inconclusive = small, poorly fitted or top-dose-only effect, or another doubt; inactive = no such curve, though single readings can be large; an effect the other way counts as inactive or inconclusive.

Assays:
[1] = target: Ubiquitin carboxyl-terminal hydrolase 2 (Homo sapiens) (UniProt O75604); experiment: qHTS Validation Assay for Inhibitors of Ubiquitin-specific Protease USP2a Using CHOP2 as the Reporter (AID 463106); conditions: USP2a cleavage of CHOP2 reporter, enzymatic; series mostly up to 38.3 µM
How it was run: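 Readout was coupled fluorescence (Ex 485/Em 531 nm), read 60 min after adding 25 nM final Ub-CHOP2 and 25 nM reporter substrate. Beforehand, 10 nM final USP2 core had 30 min at RT with compound in pH 8.0 buffer. Curves were fitted after normalization to NEM and flagged for artifacts using time-zero reads.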

[2] = target: DNA polymerase III PolC-type (Bacillus subtilis (strain 168)) (UniProt P13267); experiment: qHTS Validation Assay for the Inhibitors of DNA Replication in Gram-Positive Bacteria (AID 485295); conditions: Gram-positive bacterial DNA replication assay; series mostly up to 57.1 µM;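 also: PicoGreen fluorescence of double-stranded DNA made on primed circular M13 template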
How it was run: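 Reconstituted B. subtilis holoenzyme (Pol III, beta clamp, SSB, primase) was preincubated with compound at room temperature, then given single-stranded circular M13Gori plus dNTPs and NTPs. EDTA-containing PicoGreen stopped the reaction, and dsDNA product was read by fluorescence.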

[3] = target: Tumor susceptibility gene 101 protein (Homo sapiens) (UniProt Q99816); experiment: qHTS Validation Assay for Iinhibitors of HIV-1 Budding by Blocking the Interaction of PTAP/TSG101 (AID 485342; calls by dose curve); conditions: TSG101-PTAP binding, fluorescence polarization, 4-point titration; series mostly up to 115 µM
How it was run: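 Tsg101 binding domain (10 uM final) in pH 7.5 HEPES/NaCl/Tween 20/EDTA/TCEP buffer was mixed with pin-transferred compounds, then FITC-labeled PTAP peptide (50 nM final) was added; after 20 min at r.t., fluorescence polarization was read.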

[4] = target: Beta-2 adrenergic receptor (Homo sapiens) (UniProt P07550); experiment: qHTS validation assay of beta-arrestin-biased ligands of beta2-adrenergic receptor (AID 485366); conditions: cell-based beta-arrestin recruitment to ADRB2, qHTS; series mostly up to 46.1 µM
How it was run: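 Agonist activity is measured as luciferase luminescence downstream of beta-arrestin recruitment to recombinant beta2-AR in Tango cells. Exposure lasts 18 hr at 37 degrees C, and curves are categorized by r2, response size and activity.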

[5] = Quantitative high throughput screen for delayed death inhibitors of the malarial parasite plastid, 48 hour incubation (AID 488752); conditions: Plasmodium falciparum growth; series mostly up to 28.7 µM; also: nearly all actives have a fitted effect of over 65% in size; also: potency is read from the fitted curve at half-maximal effect
How it was run: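 One-generation (48 h) growth assay: a decrease in luciferase signal from an integrated reporter in P. falciparum-infected red cells (0.1% parasitemia, 2% hematocrit) after compound exposure at 37 C indicates parasite inhibition.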

[6] = target: Thioredoxin reductase 1, cytoplasmic (Rattus norvegicus) (UniProt O89049); experiment: qHTS Assay for Substrates of Mammalian Selenoprotein Thioredoxin Reductase 1 (TrxR1) (AID 488772); conditions: purified TrxR1, NADPH consumption substrate assay; series mostly up to 57.1 µM;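 also: a drop in NADPH fluorescence below the no-compound background marks a TrxR1 substrate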
How it was run: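 In this dual-purpose format, potential substrates are identified from the first fluorescence read after selenite addition, not from the 8-minute delta. Rat enzyme is preincubated with NADPH and then with compound at ~22 deg C.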

[7] = qHTS Validation Assay to Find Inhibitors of Chronic Active B-Cell Receptor Signaling (AID 485345; active = well fitted curve in the direction sought with a large enough effect in the main read-out, with a control signal flat, not every such curve was filed as active); conditions: ABC-DLBCL cells, chronic BCR signaling reporter, CBG luciferase; series mostly up to 46.1 µM
How it was run: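 Read-out: ratio of filter-corrected green (IkappaBalpha fusion) to red (native) luciferase signal in doxycycline-induced TMD8 cells after 4 h at 37C. Titration spanned 46 uM–3 nM; Data were normalised to basal cells and 10 uM MG-132 wells.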

[8] = Quantitative high throughput screen for delayed death inhibitors of the malarial parasite plastid, 96 hour incubation (AID 488745); conditions: Plasmodium falciparum growth; series mostly up to 28.7 µM; also: nearly all actives have a fitted effect of over 70% in size; also: potency is read from the fitted curve at half-maximal effect
How it was run: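 Decreased firefly luciferase luminescence indicates inhibited growth of reporter-integrated P. falciparum after two generations (96 h, 37 C, 5% CO2). Infected erythrocytes at 0.1% parasitemia, 2% hematocrit, in Albumax-supplemented RPMI 1640.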

[9] = target: ATP-dependent 6-phosphofructokinase (Trypanosoma brucei brucei) (UniProt O15648); experiment: qHTS Validation Assay to Find Inhibitors of T. brucei phosphofructokinase (AID 485368); conditions: T. brucei PFK enzyme assay, qHTS 7-point titration; series mostly up to 57.5 µM
How it was run: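 Inhibition derived from concentration-response curves of luminescence, ranked by r2, response size and curve class; the underlying reaction used 1.25 nM PFK, 0.1 mM ATP and 0.5 mM F6P, 45 min, room temperature.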

Measured: Potency

Chain of Tumor susceptibility gene 101 protein (Homo sapiens) (Q99816 whole entry, looked up, the tested form may be a part): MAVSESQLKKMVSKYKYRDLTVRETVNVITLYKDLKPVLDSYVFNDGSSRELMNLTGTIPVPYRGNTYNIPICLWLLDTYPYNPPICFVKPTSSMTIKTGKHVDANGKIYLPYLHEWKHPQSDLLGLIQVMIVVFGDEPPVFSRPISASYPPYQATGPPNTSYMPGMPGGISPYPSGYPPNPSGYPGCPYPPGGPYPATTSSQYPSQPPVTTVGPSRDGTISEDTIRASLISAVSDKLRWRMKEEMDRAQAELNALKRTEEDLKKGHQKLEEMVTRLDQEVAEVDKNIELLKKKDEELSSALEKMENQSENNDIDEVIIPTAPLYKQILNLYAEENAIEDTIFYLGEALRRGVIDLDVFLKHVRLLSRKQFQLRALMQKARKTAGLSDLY
Chain of Ubiquitin carboxyl-terminal hydrolase 2 (Homo sapiens) (O75604 whole entry, looked up): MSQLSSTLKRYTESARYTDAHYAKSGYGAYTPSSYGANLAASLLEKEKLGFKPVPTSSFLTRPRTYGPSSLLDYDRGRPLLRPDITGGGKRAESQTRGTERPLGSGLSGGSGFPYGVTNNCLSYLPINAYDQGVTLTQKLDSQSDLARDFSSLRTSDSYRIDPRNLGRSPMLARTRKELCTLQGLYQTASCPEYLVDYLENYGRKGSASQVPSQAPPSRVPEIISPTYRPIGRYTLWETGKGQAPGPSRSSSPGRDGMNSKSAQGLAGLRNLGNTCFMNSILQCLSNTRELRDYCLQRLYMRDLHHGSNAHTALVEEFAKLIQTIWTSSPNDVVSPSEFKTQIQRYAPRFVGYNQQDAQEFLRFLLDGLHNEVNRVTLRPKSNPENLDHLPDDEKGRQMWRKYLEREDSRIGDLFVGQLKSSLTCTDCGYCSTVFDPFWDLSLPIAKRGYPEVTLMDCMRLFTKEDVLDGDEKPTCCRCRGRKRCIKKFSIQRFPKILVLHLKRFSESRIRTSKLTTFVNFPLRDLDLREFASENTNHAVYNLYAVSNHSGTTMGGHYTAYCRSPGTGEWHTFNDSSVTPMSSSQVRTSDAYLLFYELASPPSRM
Chain of Beta-2 adrenergic receptor (Homo sapiens) (P07550 whole entry, looked up): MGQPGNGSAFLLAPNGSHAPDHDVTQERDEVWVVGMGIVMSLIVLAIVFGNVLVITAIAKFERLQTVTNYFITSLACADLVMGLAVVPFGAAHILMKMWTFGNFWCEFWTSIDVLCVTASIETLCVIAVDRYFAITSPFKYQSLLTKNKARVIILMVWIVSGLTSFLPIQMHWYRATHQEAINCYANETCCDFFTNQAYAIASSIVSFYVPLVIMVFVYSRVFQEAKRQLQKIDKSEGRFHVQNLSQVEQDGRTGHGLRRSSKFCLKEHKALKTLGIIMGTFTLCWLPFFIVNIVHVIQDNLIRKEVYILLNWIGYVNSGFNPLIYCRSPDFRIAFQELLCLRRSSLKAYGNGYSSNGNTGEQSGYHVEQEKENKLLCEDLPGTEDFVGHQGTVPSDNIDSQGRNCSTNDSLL
Chain of DNA polymerase III PolC-type (Bacillus subtilis (strain 168)) (P13267 whole entry, looked up): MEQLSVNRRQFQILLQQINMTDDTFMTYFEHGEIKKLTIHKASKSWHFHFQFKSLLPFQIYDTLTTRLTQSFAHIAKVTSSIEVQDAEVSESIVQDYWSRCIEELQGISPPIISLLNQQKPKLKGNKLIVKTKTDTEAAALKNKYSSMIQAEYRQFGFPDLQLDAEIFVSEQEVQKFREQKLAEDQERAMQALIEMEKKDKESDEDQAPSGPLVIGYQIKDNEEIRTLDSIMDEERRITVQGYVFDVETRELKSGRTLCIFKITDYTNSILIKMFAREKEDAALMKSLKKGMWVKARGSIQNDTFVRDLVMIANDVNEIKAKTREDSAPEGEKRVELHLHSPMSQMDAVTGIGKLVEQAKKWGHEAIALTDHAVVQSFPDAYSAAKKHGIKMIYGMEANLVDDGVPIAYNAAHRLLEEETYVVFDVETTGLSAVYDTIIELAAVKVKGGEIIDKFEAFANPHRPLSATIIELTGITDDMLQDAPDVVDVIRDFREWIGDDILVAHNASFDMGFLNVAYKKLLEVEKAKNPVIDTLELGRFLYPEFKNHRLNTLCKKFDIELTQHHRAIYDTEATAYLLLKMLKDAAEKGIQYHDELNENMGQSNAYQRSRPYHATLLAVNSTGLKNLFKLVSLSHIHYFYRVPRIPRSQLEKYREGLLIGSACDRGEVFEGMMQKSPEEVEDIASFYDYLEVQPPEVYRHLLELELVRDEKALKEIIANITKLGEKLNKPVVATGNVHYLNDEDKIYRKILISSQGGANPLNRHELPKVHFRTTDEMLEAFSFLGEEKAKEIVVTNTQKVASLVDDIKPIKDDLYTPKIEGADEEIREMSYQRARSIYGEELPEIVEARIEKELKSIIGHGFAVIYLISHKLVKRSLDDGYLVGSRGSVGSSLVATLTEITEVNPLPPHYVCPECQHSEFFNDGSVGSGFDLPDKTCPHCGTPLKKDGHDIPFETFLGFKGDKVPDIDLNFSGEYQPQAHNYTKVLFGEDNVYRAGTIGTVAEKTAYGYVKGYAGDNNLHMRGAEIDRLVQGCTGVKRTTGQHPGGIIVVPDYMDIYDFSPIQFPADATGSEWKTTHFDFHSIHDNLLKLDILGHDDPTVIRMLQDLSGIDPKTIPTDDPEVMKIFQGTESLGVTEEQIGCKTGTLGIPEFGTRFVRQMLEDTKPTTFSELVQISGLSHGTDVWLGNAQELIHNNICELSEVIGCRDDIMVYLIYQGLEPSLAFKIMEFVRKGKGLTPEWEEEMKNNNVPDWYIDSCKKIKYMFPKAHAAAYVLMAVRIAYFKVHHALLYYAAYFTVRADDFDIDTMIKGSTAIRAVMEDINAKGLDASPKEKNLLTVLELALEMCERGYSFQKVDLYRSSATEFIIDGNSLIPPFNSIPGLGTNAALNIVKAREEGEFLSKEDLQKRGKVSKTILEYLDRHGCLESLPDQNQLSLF
Chain of ATP-dependent 6-phosphofructokinase (Trypanosoma brucei brucei) (O15648 whole entry, looked up): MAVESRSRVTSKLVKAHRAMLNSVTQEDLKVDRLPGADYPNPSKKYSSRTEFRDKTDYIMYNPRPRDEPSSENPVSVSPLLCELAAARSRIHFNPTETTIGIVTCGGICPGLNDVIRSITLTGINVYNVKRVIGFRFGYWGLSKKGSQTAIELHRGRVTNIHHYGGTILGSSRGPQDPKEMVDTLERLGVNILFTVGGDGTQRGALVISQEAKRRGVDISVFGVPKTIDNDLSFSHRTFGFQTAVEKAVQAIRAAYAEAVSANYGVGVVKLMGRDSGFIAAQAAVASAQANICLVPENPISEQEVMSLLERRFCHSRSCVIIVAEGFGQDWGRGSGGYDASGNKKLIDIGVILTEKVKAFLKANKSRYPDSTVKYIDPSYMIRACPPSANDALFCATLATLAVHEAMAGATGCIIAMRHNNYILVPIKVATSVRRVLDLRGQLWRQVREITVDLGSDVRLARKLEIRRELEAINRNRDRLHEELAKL
Chain of Thioredoxin reductase 1, cytoplasmic (Rattus norvegicus) (O89049 whole entry, looked up): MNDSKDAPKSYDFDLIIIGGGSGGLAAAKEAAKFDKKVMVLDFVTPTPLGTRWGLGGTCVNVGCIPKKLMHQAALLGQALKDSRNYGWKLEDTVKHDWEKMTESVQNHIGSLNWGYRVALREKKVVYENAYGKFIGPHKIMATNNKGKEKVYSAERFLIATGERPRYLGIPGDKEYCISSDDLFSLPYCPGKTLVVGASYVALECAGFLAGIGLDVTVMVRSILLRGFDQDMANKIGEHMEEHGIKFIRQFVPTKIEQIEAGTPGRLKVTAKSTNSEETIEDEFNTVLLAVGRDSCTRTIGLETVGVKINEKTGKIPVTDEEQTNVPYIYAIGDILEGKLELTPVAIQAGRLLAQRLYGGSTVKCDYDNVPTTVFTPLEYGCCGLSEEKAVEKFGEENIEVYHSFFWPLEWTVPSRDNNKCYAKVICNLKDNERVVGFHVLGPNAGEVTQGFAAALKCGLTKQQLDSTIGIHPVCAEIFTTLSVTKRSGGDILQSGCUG

COc1cc2c(cc1OC)-c1cc(=Nc3c(C)cc(C)cc3C)n(C)c(=O)n1CC2
active: [5] 2.62 µM
inactive: [1] | [2] | [3] | [4] | [6]

CCOC(=O)C1=C(C)NC(C)=C(C(=O)OC)C1c1cccc([N+](=O)[O-])c1 (configuration not stated)
inactive: [1] | [2] | [3] | [4] | [6]

C(=C\c1ccccc1)/CN1CCN(C(c2ccccc2)c2ccccc2)CC1
not listed: [4] | [5] | [9]
inactive: all other assays above

COC(=O)C1=C(C)NC(C)=C(C(=O)OCCN(C)Cc2ccccc2)C1c1cccc([N+](=O)[O-])c1 (configuration not stated)
inactive: [1] | [3] | [4] | [9] | [6]

CCCCCCCC/C=C\CCCCCCCC(=O)NCc1ccc(O)c(OC)c1
inactive: [1] | [3] | [7] | [9]

CN1C(=O)CC[C@H]1c1cccnc1
not listed: [5] | [8]
inactive: all other assays above

COc1cc(C(=O)OCCCN2CCCN(CCCOC(=O)c3cc(OC)c(OC)c(OC)c3)CC2)cc(OC)c1OC
active: [8] 6.57 µM
inactive: [1] | [3] | [4] | [6]

Cc1cc(C)c(/C=C2\C(=O)Nc3ccccc32)[nH]1
inactive: [2] | [6]

C[C@]12CC[C@@H]3c4ccc(O)cc4C[C@@H](CCCCCCCCCS(=O)CCCC(F)(F)C(F)(F)F)[C@H]3[C@@H]1CC[C@@H]2O (some centres not stated)
inactive: [1] | [2] | [3] | [9]

CC(=O)[C@@]1(O)CC[C@H]2[C@@H]3CCC4=CC(=O)CC[C@]4(C)[C@H]3CC[C@@]21C
inactive: [1] | [3] | [7] | [4] | [6]

CC(C)(Oc1ccc(CCNC(=O)c2ccc(Cl)cc2)cc1)C(=O)O
inactive: [1] | [2] | [3] | [9] | [6]

Cc1nc2sccn2c(=O)c1CCN1CCC(=C(c2ccc(F)cc2)c2ccc(F)cc2)CC1
inactive: [1] | [3] | [4] | [5] | [6]

NC(=O)c1cn(Cc2c(F)cccc2F)nn1
inactive: [1] | [2] | [3] | [7] | [6]

NC1=NCC2c3ccccc3Cc3ccccc3N12 (configuration not stated)
inactive: [1] | [2] | [3] | [4] | [6]

Cc1cccc(C)c1NC(=O)C(C)N (configuration not stated)
inactive: [1] | [3] | [6]

CCC(=O)c1ccc2c(c1)N(CCCN(C)C)c1ccccc1S2
inactive: [1] | [2] | [3] | [7] | [9]

CN1CCN(CC(=O)N2c3ccccc3C(=O)Nc3cccnc32)CC1
inactive: [1] | [3] | [7] | [5] | [6]

CCN(CC)CCCN(c1ccccc1)C1Cc2ccccc2C1
inactive: [1] | [3] | [4] | [6]

O=C1NCN(c2ccccc2)C12CCN(CCCC(c1ccc(F)cc1)c1ccc(F)cc1)CC2
inactive: [1] | [2] | [3]

NC(N)=NC(=O)Cc1c(Cl)cccc1Cl
not listed: [5] | [7] | [8]
inactive: all other assays above

CC1=C(C)C(=O)C(CCCCC#CCCCC#CCO)=C(C)C1=O
active: [8] 10.4 µM | [5] 8.28 µM
not listed: [7] | [9]
inactive: all other assays above
